Measurements from PubChem BioAssay (Tox21).
Where “and” joins values, the source holds several entries; their conditions need not be identical. Identical values can stand only once. Results filed as inconclusive are left out. Calls of active or inactive are those of the source. Calls follow the shape of the dose curve; as a rule, active = well fitted cell-killing curve with a large enough effect in the repeat runs; inconclusive = weak or mixed curves, or effect the other way; inactive = flat fitted curve, though single readings scatter.

Assay: Nuclear factor erythroid 2-related factor 2/antioxidant responsive element (Nrf2/ARE) small molecule agonists: qHTS cell viability counter screen in human keratinocytes (AID 1919968); also: nearly all actives have a fitted effect of over 55% in size
Conditions: KeratinoSens HaCaT ARE cells viability, CellTiter-Fluor, 24 h; series mostly up to 92.4 µM; activity change, negative = cytotoxicity: at the top concentration
From the text: U.S. Tox21 Program National Center for Advancing Translational Sciences [NCATS] Division of Preclinical Innovation [DPI] U.S. Environmental Protection Agency [EPA] National Institutes of Environmental Health Sciences [NIEHS] National Toxicology Program [NTP] U.S. Food and Drug Administration [FDA] Tox21 Assay Overview: Oxidative stress has been implicated in the pathogenesis of a variety of diseases ranging from cancer to neurodegeneration. The antioxidant response element (ARE) signaling pathway plays an important role in the amelioration of oxidative stress. The KeratinoSens (Givaudan, Switzerland) is an in vitro test method which quantifies luciferase induction as a measure of activation of Keap1-Nrf2-antioxidationt/electrophile response element (ARE) dependant pathway in HaCaT human keratinocytes stably transfected with a selectable plasmid. The KeratinoSens assay is a cell-based assay with a reporter cell line to detect potential skin sensitizers by their ability to induce the Nrf2/ARE-response. The activation of the report gene under culture conditions can be detected by ONE-Glo Luciferase Assay System (Promega, Madison, WI). This cell line has been used to screen the Tox21 10K compound library to identify agonists that induce oxidative stress. The cytotoxicity of the Tox21 compound library against the KS-ARE cell line was tested in parallel by measuring the cell viability using CellTiter- Fluor assay system (Promega, Madison, WI) in the same wells.
Tox21 Assay Protocol Summary: HaCaT derived cell line KeratinoSens were dispensed at 1,500 cells/5uL/well in 1536-well white wall/solid bottom plates using a Multidrop Combi (ThermoFisher Scientific, Waltham, MA) dispenser. After the assay plates were incubated at 37 C/5% CO2 for 5 h, 23 nL of compounds dissolved in DMSO, positive controls or DMSO only was transferred to the assay plate by a pintool workstation (Kalypsys, San Diego, CA). The plates were incubated at 37 C/5% CO2 for 23 h, followed by addition of 1uL/well of CellTiter-Fluor reagent into the assay plates using a Flying Reagent Dispenser (Aurora Discovery, San Diego, CA) for cell viability readout that measures cytotoxicity. After 1 h incubation at 37 C/5% CO2 the fluorescence intensity was measured using a ViewLux (PerkinElmer, Shelton, CT) plate reader.
% is scaled to controls: 0 for no effect and ±100 for the full control effect; potency is read from the fitted curve at half-maximal effect.

SMILES	Potency	activity change, negative = cytotoxicity
CC(C)CCCCCCc1ccc(O)cc1	6.22 µM (active)	–
c1c[nH]cn1	inactive	–
CS(=O)(=O)O	–	-0.918% (inactive)
CC1(C)[C@H]2CC[C@]1(C)[C@H](O)C2	–	-1.9% (inactive)
CCCCC(CC)COCC1CO1 (stereo not given)	inactive	–
O=S(=O)(O)c1cccc2ccccc12	–	-0.267% (inactive)
CCOC(=O)CN1CCCC1=O	–	-17.6% [at 42.5 µM] (inactive)
CC(O)CNCC(C)O (stereo not given)	inactive	–
Cc1ccc2oc(=O)ccc2c1	inactive	–
OCCN1CCNCC1	inactive	–
COCCCOc1ccnc(CS(=O)c2nc3ccccc3[nH]2)c1C (stereo not given)	inactive	–
CCCC(C)CO (stereo not given)	–	3.3% (inactive)
Cc1ccccc1OCC1CO1 (stereo not given)	–	1.56% (inactive)
CN(CCOc1ccc(CC2SC(=O)NC2=O)cc1)c1ccccn1 (stereo not given)	inactive	–
COc1ccc2cccc(CCNC(C)=O)c2c1	–	-2.08% [at 42.5 µM] (inactive)
CN(C)C(=O)Oc1ccc[n+](C)c1	–	5.04% [at 42.5 µM] (inactive)
C=C(C)C(=O)NCCC[N+](C)(C)C	–	-7.58% (inactive)
O=C1CCCc2ccccc21	–	5.49% (inactive)
CC(C)NCC(O)COc1cccc2ccccc12 (stereo not given)	inactive	–
C=CCOCC(CC)(CO)COCC=C	–	-0.215% (inactive)

SMILES	Potency	activity change, negative = cytotoxicity
CCC(=O)O[C@@H]1C[C@H]2CC[C@]1(C)C2(C)C	–	-6.62% (inactive)
COc1cc(/C=C/C(=O)O[C@H]2CC[C@]34C[C@]35CC[C@]3(C)[C@@H]([C@H](C)CCC=C(C)C)CC[C@@]3(C)[C@@H]5CC[C@H]4C2(C)C)ccc1O	–	4.1% [at 42.5 µM] (inactive)
O=[N+]([O-])c1ccc(F)cc1F	–	0.298% (inactive)
O=C1CC2CC1C1CCCC21 (stereo not given)	–	3.09% (inactive)
CC(C)(Oc1ccc(CCNC(=O)c2ccc(Cl)cc2)cc1)C(=O)O	inactive	–
OCCC(F)(F)C(F)(F)C(F)(F)C(F)(F)C(F)(F)C(F)(F)F	–	-3.03% (inactive)
C1CSCCS1	–	0.871% (inactive)
CSc1ccc2c(c1)N(CCC1CCCCN1C)c1ccccc1S2 (stereo not given)	24.2 µM (active) and 26.6 µM (active)	–
COCCCC/C(=N\OCCN)c1ccc(C(F)(F)F)cc1	–	11.5% [at 42.5 µM] (inactive)
CC(C)=CCC/C(C)=C/C#N	–	5.1% (inactive)
COc1cccc(Br)c1	–	8.17% (inactive)
OCc1ccccc1	inactive	–
BrC1CCC(Br)C(Br)CCC(Br)C(Br)CCC1Br (stereo not given)	17.2 µM (active)	–
CCCCCCCCS(=O)(=O)Cl	–	4.75% (inactive)
CC(=O)Nc1ncc([N+](=O)[O-])s1	–	-9.49% [at 42.5 µM] (inactive)
C=CCCC	–	7.48% (inactive)
CCOc1c(N2CCOCC2)cnn(C)c1=O	–	-0.687% [at 42.5 µM] (inactive)
O=C(C(=O)c1ccccc1)c1ccccc1	–	-0.667% (inactive)
COS(C)(=O)=O	inactive	–
O=C(O)c1ccccc1OP(=O)(O)O	–	-1.27% [at 42.5 µM] (inactive)
